Most compounds without a hit are left out; they make up all but 3.8% or so of the library.
H9c2 protect – modulators protecting cardiomyocytes from myocardial damage | H9c2 cardiomyocytes, H2O2 injury protection, ATPLite, 2 h | protection from H2O2 cell death, % at 20 µM | 360,000 compounds, 0.63% hits | AID 588492;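 active = compounds giving at least 50% protection of heart cells from peroxide-induced death in the single-dose screen, raw or plate-pattern-corrected value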
MPTP block – blocks calcium-induced mitochondrial swelling; 360,000 compounds, 1.4% hits; inhibition, % at 10 µM; isolated mouse mitochondria, Ca2+ swelling absorbance, 30 min; AID 602449;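 active = inhibition of 50% or more, scaled per plate between neutral and stimulator controls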
aDG glyco up – increases alpha dystroglycan glycosylation; Pro5-aDG cells, alpha-DG glycosylation AlphaScreen (IIH6); 0% Pro5, 100% B10-LARGE cell signal; activation, % at 10 µM; 360,000 compounds, 0.22% hits; AID 624168;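 active = activation of at least 8% versus controls, or a plate z-score of at least 8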;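 also: Pro5 are CHO cells carrying HIG-tagged alpha-DG that lacks glycosylation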
FAS TE block – inhibitors of human fatty acid synthase thioesterase domain. inhibition, % at 15 µM. recombinant FAS-TE, OMFH fluorogenic substrate, fluorescence endpoint. 360,000 compounds, 0.67% hits;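 active = compounds whose normalised, plate-corrected inhibition of enzyme fluorescence in the single-dose primary screen is 50% or more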
CR mimetic SO – lowers age-related superoxide in aged yeast cells; S. cerevisiae aged cells, superoxide DHE fluorescence; active compounds read low; superoxide response (% of plate mean), % at 10 µM; 330,000 compounds, 0.18% hits;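 active = superoxide response under a set limit, about three screen SD below normal, cut at about 65% in these data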;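 also: yeast aged for seven days with compound at 30 °C before DHE staining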
Mot1-301 SUMO – SUMOylation pathway inhibition by Mot1-301 growth rescue; 320,000 compounds, 1% hits; growth rescue, % at 18.8 µM; S. cerevisiae Mot1-301 growth rescue, ATP luminescence, 38.5C; percent above DMSO median, 100 means doubled;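 active = every valid replicate shows activation above 250% relative to neutral control wells; inactive = the rest, any valid replicate at or below 250%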
FAS-TE conf – FAS thioesterase (human) inhibition, confirmation; shares compounds with FAS TE block; recombinant FAS-TE, OMFH fluorogenic substrate, fluorescence; inhibition, % at 15 µM; 2,300 compounds, 45% hits;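 active = compounds inhibiting the enzyme by at least 50% at 15 µM in any one of the replicates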
Numbers stand for hits; i = inactive; nt = no result given.

SMILES | H9c2 protect | MPTP block | aDG glyco up | FAS TE block | CR mimetic SO | Mot1-301 SUMO | FAS-TE conf
COc1ccc(CC(=O)Nc2ccccc2C(=O)NCCc2ccccc2)cc1 | i | i | i | i | i | i | nt
C[C@H](CO)N1C[C@H](C)[C@@H](CN(C)C(=O)NC2CCCCC2)Oc2ccc(NC(=O)Nc3ccc(C(F)(F)F)cc3)cc2C1=O | i | i | i | i | i | i | nt
O=C1C=C(c2ccc(Cl)c(C(F)(F)F)c2)C[C@@H](c2ccc3c(c2)OCO3)C1 | i | i | i | 75 | i | i | 58
COc1ccccc1CC(O)CC1c2c(cc3c(c2OC)OCO3)CCN1C (stereo not given) | i | i | i | i | nt | nt | nt
O=C(c1ccc(Cl)c(NC2=NC3CS(=O)(=O)CC3S2)c1)N1CCN(c2ccc(F)cc2)CC1 (stereo not given) | i | i | i | i | i | i | nt
CCOC(=O)c1c(NC(=O)CSc2nnc(-c3ccccc3)n2CC)sc(C(C)=O)c1C | i | i | i | 50.9 | i | i | i
O=c1/c(=C\c2cccnc2)sc2nc3ccccc3n12 | i | i | i | i | nt | nt | nt
COCc1cn(CC(=O)c2sc(NC(=O)C(C)(C)C)nc2C)nn1 | nt | i | i | i | nt | nt | nt
O=C(Cn1cc([N+](=O)[O-])ccc1=O)N1CCc2ccccc2C1 | i | i | i | 67.0 | i | i | 69.1
O=C(NN1C(=O)C2C(c3ccccc3)C=CC(c3ccccc3)C2C1=O)c1cccc(Br)c1 (stereo not given) | i | i | i | 54 | i | i | 45
COc1ccc(C(C(=O)NC2CCCCC2)N(C(=O)CCl)c2ccc(OC)cc2)cc1 (stereo not given) | i | i | i | i | i | i | nt
CC1Cc2ccccc2N1C(=O)CSc1nc2cc3c(cc2cc1C#N)OCO3 (stereo not given) | i | i | i | 74 | i | i | i
CCCNC(=O)c1cc(S(=O)(=O)N2CCCCC2)ccc1N1CCOCC1 | i | i | i | i | i | i | nt
COc1ccc(C(=O)Nc2nnc(S(=O)(=O)N(C)Cc3ccccc3)s2)cc1 | i | i | i | i | i | i | nt
COc1ccc(C2c3c(ccc4ccccc34)Oc3ncn4nc(-c5ccco5)nc4c32)cc1 (stereo not given) | i | i | i | 72.1 | i | i | i
CN(C)S(=O)(=O)NCCNC(=O)c1cc(OCC(F)(F)F)ccc1OCC(F)(F)F | i | i | i | i | i | i | nt
O=C(Cn1cc([N+](=O)[O-])ccc1=O)N1CCc2ccccc21 | i | i | i | i | i | i | nt
O=c1c2c3c(sc2nc(NCCO)n1CCc1ccccc1)CCCCC3 | i | i | i | 50 | i | i | i
Cc1cc2cc(CN(Cc3cccs3)C(c3nnnn3C(C)(C)C)C(C)C)c3nnnn3c2cc1C (stereo not given) | i | i | i | 52 | nt | nt | i
Cc1ccc(NC(=S)N=Nc2c(O)n(C)c3ccc(S(=O)(=O)N4CCOCC4)cc23)cc1C | i | i | i | 73 | i | i | i
CC(=O)Nc1ccc(OCC(O)CN2CCN(Cc3ccccc3)CC2)cc1 (stereo not given) | i | i | i | i | i | i | nt
CCc1cccc2sc(N3CCN(C(=O)c4ccc([N+](=O)[O-])o4)CC3)nc12 | i | i | i | 52 | i | i | 40
Cc1ccc(S(=O)(=O)N2CCN(Cc3ccccc3)CC2)c(C)c1N(C)S(=O)(=O)c1ccccc1 | i | i | i | 52.3 | i | i | i
COP(=O)(OC)C(Nc1ccc(C)cc1)c1ccc(Br)cc1 (stereo not given) | i | i | i | i | nt | nt | nt
Cc1cc2oc(C(=O)Nc3ccc(S(=O)(=O)Nc4nccs4)cc3)cc(=O)c2cc1Cl | i | i | i | i | i | i | nt
SMILES | H9c2 protect | MPTP block | aDG glyco up | FAS TE block | CR mimetic SO | Mot1-301 SUMO | FAS-TE conf
CC1(C)CC(=O)C=C(c2ccc(-c3cnn(Cc4ccccc4)c3)cc2)C1=O | i | i | i | 60 | nt | nt | 71
COc1ccc2c(c1)[C@@H]1[C@H](CO2)[C@H](c2ccccc2)[C@]2(C)C(=O)Nc3ccc(C)cc3C(=O)N12 | i | i | i | 83.0 | i | i | i
COc1ccc(N(C(=O)CCl)C(C(=O)NCCc2ccccc2)c2cccs2)cc1Cl (stereo not given) | i | i | i | 64 | i | 264 | 33
CC(C)CC1NC(=O)c2cc3ccccc3cc2-n2c1nc1ccc(Cl)cc1c2=O (stereo not given) | i | i | i | 74 | nt | nt | i
c1ccc(-c2nnc(-c3ccccn3)nn2)nc1 | i | i | i | i | i | i | nt
C=CCn1c(O)c(N=NC(=S)Nc2ccccc2C)c2cc(S(=O)(=O)N3CCOCC3)ccc21 | i | i | i | 64 | i | i | i
O=C(CCN1C(=O)/C(=C/c2ccccc2Cl)SC1=S)Nc1cccnc1 | i | i | i | 62 | i | i | i
CN(C)N=C1c2cc(S(=O)(=O)N3CCOCC3)ccc2-c2ccc(S(=O)(=O)N3CCOCC3)cc21 | i | i | i | 50.2 | i | i | i
CCn1cc(C(=O)NCc2ccc(Cl)cc2)c(=O)c2cc(S(=O)(=O)N(C)C)ccc21 | i | i | i | 64.1 | i | i | 76.6
COc1ccc(C(=O)N/C(=C\c2cn(S(=O)(=O)N(C)C)c3ccccc23)C(=O)NC(C)C)cc1 | i | i | i | 65.2 | i | i | i
Cc1ccc(C(=O)N/C(=C\c2cccc([N+](=O)[O-])c2)C(=O)Nc2cccc(C(=O)O)c2)cc1 | i | i | i | 55.3 | i | i | 59.8
CC(=O)O[C@H]1C(=O)[C@@]2(C)C([C@H](OC(=O)c3ccccc3)[C@]3(O)C[C@H](OC(=O)[C@H](O)[C@@H](NC(=O)c4ccccc4)c4ccccc4)C(C)=C1C3(C)C)[C@]1(OC(C)=O)CO[C@@H]1C[C@H]2O (stereo not given in full) | i | i | i | 52 | i | i | i
Cc1ccc2c(CN3CCN(S(=O)(=O)c4ccccc4C(F)(F)F)CC3)cc(=O)oc2c1C | i | i | i | i | i | i | nt
C/C(=C\c1ccc(C(=O)O)cc1)c1ccc2c(c1)C(C)(C)CCC2(C)C | i | i | i | 73 | i | i | i
Cc1ccc([N+](=O)[O-])cc1S(=O)(=O)Nc1ccc(-c2ccc(N3CCCC3)nn2)cc1 | i | i | i | 54 | i | i | 51
O=[N+]([O-])c1ccc(Cl)c(S(=O)(=O)Nc2cccc(-c3ccc(N4CCCC4)nn3)c2)c1 | i | i | i | 58 | i | i | 66

From PubChem
